This is an account of results in the supplement of paper PMC10849652.

Of roughly 8,800 targets only a part is listed; those with a hit were picked by preference. About 0.5% of all pairs of compound and target were hits.

UniProt Q9UHD1, sequence (Q9UHD1 whole entry, looked up): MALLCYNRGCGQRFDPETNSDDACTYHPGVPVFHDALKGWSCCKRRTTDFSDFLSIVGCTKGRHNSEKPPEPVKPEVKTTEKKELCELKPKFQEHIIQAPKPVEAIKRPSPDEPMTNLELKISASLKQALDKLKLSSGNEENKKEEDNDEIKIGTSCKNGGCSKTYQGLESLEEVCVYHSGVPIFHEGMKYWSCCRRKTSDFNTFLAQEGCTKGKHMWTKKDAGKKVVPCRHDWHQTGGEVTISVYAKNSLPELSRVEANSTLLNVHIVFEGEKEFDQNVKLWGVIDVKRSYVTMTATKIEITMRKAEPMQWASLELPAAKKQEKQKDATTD
UniProt P26374, sequence (P26374 whole entry, looked up): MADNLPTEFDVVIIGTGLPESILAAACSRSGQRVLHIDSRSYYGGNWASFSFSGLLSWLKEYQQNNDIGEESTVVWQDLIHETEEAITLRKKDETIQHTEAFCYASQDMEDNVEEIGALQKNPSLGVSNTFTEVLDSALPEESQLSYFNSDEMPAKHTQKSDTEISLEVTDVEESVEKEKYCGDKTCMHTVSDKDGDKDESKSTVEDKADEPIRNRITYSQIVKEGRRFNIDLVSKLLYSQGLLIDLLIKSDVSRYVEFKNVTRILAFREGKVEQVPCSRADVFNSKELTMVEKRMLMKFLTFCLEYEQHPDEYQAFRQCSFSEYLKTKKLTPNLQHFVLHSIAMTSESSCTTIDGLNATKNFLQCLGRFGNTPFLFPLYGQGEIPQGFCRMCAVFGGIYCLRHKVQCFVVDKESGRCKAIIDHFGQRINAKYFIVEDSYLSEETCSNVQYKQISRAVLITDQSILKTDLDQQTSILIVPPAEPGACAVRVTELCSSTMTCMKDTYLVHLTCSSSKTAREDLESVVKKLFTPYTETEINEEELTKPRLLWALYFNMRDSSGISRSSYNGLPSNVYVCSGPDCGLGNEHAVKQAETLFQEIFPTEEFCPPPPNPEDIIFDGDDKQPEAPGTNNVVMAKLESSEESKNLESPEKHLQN
UniProt Q96KC8, sequence (Q96KC8 whole entry, looked up): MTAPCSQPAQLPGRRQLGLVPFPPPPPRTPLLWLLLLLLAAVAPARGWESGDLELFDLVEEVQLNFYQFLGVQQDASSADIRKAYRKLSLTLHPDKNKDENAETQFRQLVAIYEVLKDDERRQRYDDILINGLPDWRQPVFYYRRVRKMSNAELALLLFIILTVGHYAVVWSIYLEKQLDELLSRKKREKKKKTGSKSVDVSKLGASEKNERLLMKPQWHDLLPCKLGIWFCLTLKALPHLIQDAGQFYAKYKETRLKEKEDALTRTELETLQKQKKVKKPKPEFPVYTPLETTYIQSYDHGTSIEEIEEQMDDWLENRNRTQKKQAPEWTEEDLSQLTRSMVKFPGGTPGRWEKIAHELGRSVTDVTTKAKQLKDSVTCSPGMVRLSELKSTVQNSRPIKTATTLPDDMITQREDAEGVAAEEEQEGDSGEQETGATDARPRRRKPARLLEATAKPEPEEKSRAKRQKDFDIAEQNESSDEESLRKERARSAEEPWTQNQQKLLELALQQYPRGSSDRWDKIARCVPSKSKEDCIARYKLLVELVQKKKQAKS
UniProt Q8WUH1, sequence (Q8WUH1 whole entry, looked up): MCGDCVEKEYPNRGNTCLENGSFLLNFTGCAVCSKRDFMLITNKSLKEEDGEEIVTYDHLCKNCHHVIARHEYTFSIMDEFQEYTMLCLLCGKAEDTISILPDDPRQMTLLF
UniProt Q9H2P9, sequence (Q9H2P9 whole entry, looked up): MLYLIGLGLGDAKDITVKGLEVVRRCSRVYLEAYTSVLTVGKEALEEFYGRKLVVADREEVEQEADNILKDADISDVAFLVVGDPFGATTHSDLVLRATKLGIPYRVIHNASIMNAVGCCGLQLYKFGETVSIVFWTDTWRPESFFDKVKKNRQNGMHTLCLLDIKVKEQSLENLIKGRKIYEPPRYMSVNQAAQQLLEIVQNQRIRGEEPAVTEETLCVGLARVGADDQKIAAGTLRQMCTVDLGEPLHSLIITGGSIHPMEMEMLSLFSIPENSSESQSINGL
UniProt Q9NSV4, sequence (Q9NSV4 whole entry, looked up): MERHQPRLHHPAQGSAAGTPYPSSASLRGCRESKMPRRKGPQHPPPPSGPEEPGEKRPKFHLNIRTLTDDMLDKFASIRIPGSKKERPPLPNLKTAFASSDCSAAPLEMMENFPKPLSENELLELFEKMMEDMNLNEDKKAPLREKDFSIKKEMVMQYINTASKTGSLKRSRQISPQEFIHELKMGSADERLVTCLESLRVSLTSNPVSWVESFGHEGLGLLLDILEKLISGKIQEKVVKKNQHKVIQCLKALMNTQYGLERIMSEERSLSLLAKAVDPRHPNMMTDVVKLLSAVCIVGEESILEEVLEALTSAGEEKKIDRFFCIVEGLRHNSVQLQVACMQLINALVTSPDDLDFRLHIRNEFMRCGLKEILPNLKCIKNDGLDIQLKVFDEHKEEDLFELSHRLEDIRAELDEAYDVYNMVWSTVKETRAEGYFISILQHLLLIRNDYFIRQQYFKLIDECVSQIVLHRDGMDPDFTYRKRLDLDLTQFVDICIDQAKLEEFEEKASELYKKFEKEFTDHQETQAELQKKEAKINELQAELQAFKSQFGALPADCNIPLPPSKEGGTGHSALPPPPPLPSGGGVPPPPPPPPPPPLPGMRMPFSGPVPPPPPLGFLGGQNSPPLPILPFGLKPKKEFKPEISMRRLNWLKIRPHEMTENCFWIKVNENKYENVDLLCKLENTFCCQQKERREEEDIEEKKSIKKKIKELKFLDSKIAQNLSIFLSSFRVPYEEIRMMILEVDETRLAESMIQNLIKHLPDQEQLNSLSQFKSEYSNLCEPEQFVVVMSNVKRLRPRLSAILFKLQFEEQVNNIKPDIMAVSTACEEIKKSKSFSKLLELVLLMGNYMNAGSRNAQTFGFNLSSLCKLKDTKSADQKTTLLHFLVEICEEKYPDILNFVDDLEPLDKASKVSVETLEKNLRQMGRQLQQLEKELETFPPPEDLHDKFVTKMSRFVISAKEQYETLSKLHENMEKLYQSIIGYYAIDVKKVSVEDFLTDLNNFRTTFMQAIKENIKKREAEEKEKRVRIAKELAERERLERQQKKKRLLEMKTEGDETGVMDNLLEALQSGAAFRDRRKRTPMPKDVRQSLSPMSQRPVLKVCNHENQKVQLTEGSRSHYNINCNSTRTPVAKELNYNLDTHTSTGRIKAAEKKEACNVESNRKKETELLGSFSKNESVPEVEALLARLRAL
UniProt Q8NI60, sequence (Q8NI60 whole entry, looked up): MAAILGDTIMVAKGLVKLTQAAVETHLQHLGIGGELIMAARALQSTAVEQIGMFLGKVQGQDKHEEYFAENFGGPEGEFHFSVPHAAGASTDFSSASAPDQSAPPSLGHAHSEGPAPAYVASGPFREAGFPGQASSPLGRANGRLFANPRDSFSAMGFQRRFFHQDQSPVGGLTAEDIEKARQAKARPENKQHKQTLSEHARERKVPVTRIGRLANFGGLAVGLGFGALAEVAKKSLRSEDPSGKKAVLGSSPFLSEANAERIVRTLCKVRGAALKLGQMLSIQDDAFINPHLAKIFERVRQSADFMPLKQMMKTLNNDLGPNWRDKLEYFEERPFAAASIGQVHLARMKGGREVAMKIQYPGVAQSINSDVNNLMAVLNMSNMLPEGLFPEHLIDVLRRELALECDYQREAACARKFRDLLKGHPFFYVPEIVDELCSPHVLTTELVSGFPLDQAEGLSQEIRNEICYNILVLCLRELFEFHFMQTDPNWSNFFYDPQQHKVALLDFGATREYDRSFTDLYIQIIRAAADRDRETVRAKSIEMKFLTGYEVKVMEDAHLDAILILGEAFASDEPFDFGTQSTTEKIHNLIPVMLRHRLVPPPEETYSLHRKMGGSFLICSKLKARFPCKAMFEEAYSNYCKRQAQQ
UniProt O96017, sequence (O96017 whole entry, looked up): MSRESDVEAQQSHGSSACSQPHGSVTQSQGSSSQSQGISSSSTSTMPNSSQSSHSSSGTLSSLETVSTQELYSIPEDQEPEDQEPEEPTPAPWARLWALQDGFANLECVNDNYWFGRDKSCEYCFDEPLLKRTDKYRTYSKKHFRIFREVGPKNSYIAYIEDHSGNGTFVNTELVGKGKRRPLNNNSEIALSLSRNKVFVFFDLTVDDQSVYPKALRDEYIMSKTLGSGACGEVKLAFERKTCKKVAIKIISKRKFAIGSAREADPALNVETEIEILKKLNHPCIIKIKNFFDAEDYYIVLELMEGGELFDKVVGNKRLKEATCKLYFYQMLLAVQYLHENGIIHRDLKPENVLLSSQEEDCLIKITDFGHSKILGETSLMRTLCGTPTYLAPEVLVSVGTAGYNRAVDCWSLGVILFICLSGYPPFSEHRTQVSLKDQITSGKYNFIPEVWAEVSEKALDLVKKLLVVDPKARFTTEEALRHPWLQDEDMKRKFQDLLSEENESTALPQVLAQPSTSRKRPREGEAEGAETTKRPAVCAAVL
UniProt P17812, sequence (P17812 whole entry, looked up): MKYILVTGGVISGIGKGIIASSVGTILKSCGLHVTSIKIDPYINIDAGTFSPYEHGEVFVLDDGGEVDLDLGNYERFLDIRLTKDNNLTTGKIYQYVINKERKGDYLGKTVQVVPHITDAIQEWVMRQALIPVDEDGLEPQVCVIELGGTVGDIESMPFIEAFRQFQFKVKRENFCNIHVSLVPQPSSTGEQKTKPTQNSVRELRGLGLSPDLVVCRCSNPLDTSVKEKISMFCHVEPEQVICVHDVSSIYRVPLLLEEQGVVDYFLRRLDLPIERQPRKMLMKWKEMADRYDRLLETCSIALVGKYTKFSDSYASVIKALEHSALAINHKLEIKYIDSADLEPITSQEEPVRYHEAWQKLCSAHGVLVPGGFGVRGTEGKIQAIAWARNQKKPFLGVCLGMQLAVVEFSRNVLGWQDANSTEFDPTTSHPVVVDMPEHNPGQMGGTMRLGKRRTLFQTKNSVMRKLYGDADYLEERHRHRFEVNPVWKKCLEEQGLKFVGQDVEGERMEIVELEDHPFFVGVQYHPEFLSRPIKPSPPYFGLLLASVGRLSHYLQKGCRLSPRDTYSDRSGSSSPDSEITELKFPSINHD

Compound in this assay: Cc1sc2c(c1C)C(c1ccc(Cl)cc1)=N[C@@H](CC(=O)OC(C)(C)C)c1nnc(C)n1-2
Briefly: log2 fold change, soluble protein after heating vs DMSO (PISA); higher = thermal stabilisation; K562 lysate, 10 uM; active = over 0.2 and 3.5 SD of the protein, either way, in both replicates (recomputed). In short, it runs like this: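 Following dounce homogenisation of K562 pellets in PBS pH 7.4 with 1 mM MgCl2, crude extract at 1 mg/mL protein was incubated for 30 min with 10 μM compound. Aliquots were then heated for 3 min over 48°C-58°C and pooled, NP-40 was added to 0.5% at 4°C, and soluble protein was recovered as the supernatant at 21,000xg for 90 min. Channel-sum-equalised TMTpro 16plex LC-MS/MS quantified this protein. Each value, from duplicates, is a log-two fold change in thermal stability relative to solvent controls.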
With DCP1A (UniProt Q9NPI6), the log2 fold change is 0.018 (inactive).

For DPH5 isoform 5 (UniProt Q9H2P9), the log2 fold change is -0.144 (inactive).

With CLUH, A0A494C0R8, the log2 fold change is -0.116 (inactive).

As to CLIC2 (UniProt O15247), the log2 fold change was 0.017 (inactive).

CNOT4 isoform 9 (UniProt O95628): the log2 fold change was -0.066 (inactive).

With DLG3 isoform 2 (UniProt Q92796), the log2 fold change was 0.019 (inactive).

DNAJC1 (UniProt Q96KC8): the log2 fold change was -0.011 (inactive).

Take COX20 isoform 2 (UniProt Q5RI15): the log2 fold change was 0.001 (inactive).

In the case of CTPS1 (UniProt P17812), the log2 fold change was -0.014 (inactive).

Regarding DLD (UniProt P09622), the log2 fold change was -0.022 (inactive).

In the case of DCP2 (UniProt Q8IU60), the log2 fold change is 0.026 (inactive).

In the case of CLPB isoform 2 (UniProt Q9H078), the log2 fold change was 0.094 (inactive).

As to CHURC1 isoform 2 (UniProt Q8WUH1), the log2 fold change is -0.014 (inactive).

Consider COQ8A (UniProt Q8NI60), for which the log2 fold change was 0.007 (inactive).

As to CKAP2 (UniProt Q8WWK9), the log2 fold change is -0.003 (inactive).

For CHEK2 (UniProt O96017), the log2 fold change is 0.006 (inactive).

Regarding DDX4 (UniProt Q9NQI0), the log2 fold change is 0.049 (inactive).

Consider CLCN3 (UniProt P51790), for which the log2 fold change was 0.063 (inactive).

With CHORDC1 (UniProt Q9UHD1), the log2 fold change is 0.017 (inactive).

As for CHML (UniProt P26374), the log2 fold change was 0.016 (inactive).

Turning to CSNK1A1 (UniProt P48729), the log2 fold change was 0.025 (inactive).

Regarding DNAH5 (UniProt Q8TE73), the log2 fold change was -0.087 (inactive).

Regarding DIAPH3 (UniProt Q9NSV4), the log2 fold change was 0.099 (inactive).
